Laboratory results: PubChem BioAssay (Tox21)
Records with an inconclusive call do not appear. Where a call stands in place of a potency, no number is given. Calls of active or inactive are those of the source. Calls follow the shape of the full dose curve.

Molecular target: Beta-2 adrenergic receptor (Homo sapiens) (UniProt P07550)
Experiment: Adrenergic beta2 receptor (ADRB2) small molecule agonists, cell-based qHTS assay (AID 1963593);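 also: CHO cells stably overexpressing human ADRB2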
Settings: CHO-ADRB2 cells, cAMP HTRF, 30 min; series mostly up to 92.4 µM
How it was run: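 CHO cells stably over-expressing ADRB2 were plated overnight at 37C, then dosed with compounds plus a stimulation mix containing 100uM IBMX and 25uM Ro-20-1724 for 0.5hr at room temperature. cAMP was measured by HTRF competition, 1hr.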

Sequence of Beta-2 adrenergic receptor (Homo sapiens) (P07550 whole entry, looked up): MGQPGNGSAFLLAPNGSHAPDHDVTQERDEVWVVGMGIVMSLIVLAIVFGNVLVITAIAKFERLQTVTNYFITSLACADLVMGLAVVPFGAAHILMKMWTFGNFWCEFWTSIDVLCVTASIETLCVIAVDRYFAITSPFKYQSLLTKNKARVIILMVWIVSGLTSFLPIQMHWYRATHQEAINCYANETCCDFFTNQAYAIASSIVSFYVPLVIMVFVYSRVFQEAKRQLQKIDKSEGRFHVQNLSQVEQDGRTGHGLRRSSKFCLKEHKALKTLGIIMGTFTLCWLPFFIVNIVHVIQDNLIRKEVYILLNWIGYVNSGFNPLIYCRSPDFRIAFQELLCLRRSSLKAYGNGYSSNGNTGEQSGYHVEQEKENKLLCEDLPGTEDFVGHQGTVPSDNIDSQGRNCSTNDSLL

Row | SMILES | Potency
1 | CC1(C)CC(N=C=O)CC(C)(CN=C=O)C1 (centres undefined) | inactive
2 | CC1(C)O[C@@H]2[C@@H](CO[C@@]3(COS(N)(=O)=O)OC(C)(C)O[C@@H]23)O1 | inactive
3 | CCCCC(CC)COC(=O)CCCCC(=O)OCC(CC)CCCC (centres undefined) | inactive
4 | Cc1c(C(N)=O)cc([N+](=O)[O-])cc1[N+](=O)[O-] | inactive
5 | CC[Si](OC(C)=O)(OC(C)=O)OC(C)=O | inactive
6 | COC(=O)/C=C\C(=O)OC | inactive
7 | CCCCCCCCCCCCCO | inactive
8 | CCCCC(CC)CO (centres undefined) | inactive
9 | Cc1ncc([N+](=O)[O-])n1C | inactive
10 | CN(C)CCOCCN(C)C | inactive
11 | CC(=O)Nc1ccc(C(=O)O)cc1 | inactive
12 | CC1COC(=O)O1 (centres undefined) | inactive
13 | C=C(C)C(=O)O | inactive
14 | C=Cc1cccc(C)c1 | inactive
15 | CC1(C)NC(=O)NC1=O | inactive
16 | O=Cc1ccccc1O | inactive
17 | Nc1ccc(S(=O)(=O)Nc2cnc3ccccc3n2)cc1 | inactive
18 | C[Si](C)(C)O[Si](C)(C)C | inactive
19 | OC[C@]1(O)OC[C@@H](O)[C@H](O)[C@@H]1O | inactive
20 | OB(O)O | inactive
21 | CCO[Si](CCCNC(N)=O)(OCC)OCC | inactive

Row | SMILES | Potency
22 | CC(C)CC(C)CC(O)CC(C)C (centres undefined) | inactive
23 | CCC(C)(O)CCCC(C)C (centres undefined) | inactive
24 | CC(=O)CCc1ccccc1 | inactive
25 | COc1ccc(Nc2ccccc2)c(C)c1 | inactive
26 | Cc1ccc(O)cc1 | inactive
27 | Cc1ccc([N+](=O)[O-])cc1N | inactive
28 | NCCS(=O)(=O)O | inactive
29 | COc1ccc([N+](=O)[O-])cc1N | inactive
30 | CC(=O)CC(=O)N(C)C | inactive
31 | Cc1ccc2c(n1)Oc1ccc(C(C)C(=O)OCC(=O)N(C)C)cc1C2 (centres undefined) | inactive
32 | O=C(CC(C(=O)OC1CCCCC1)S(=O)(=O)O)OC1CCCCC1 (centres undefined) | inactive
33 | CC(=O)Oc1c(C)c(C)c2c(c1C)CC[C@@](C)(CCC[C@H](C)CCC[C@H](C)CCCC(C)C)O2 | inactive
34 | CCCCCCCCCCO | inactive
35 | CC(=O)c1ccc(O)cc1 | inactive
36 | C1N2CN3CN1CN(C2)C3 | inactive
37 | CCCCNC(N)=O | inactive
38 | Cc1cc(=O)[nH]c(C(C)C)n1 | inactive
39 | NCCN1CCNCC1 | inactive
40 | CC(=O)C(C)C | inactive
41 | O=C(O)c1ccc2c(c1)C(=O)OC2=O | inactive
42 | CCOC(=O)C1OC1c1ccccc1 (centres undefined) | inactive

Row | SMILES | Potency
43 | NCCCCCCN | inactive
44 | OCCCc1ccccc1 | inactive
45 | COc1ccc([C@@H]2CC(=O)c3c(O)cc(O[C@@H]4O[C@H](CO[C@@H]5O[C@@H](C)[C@H](O)[C@@H](O)[C@H]5O)[C@@H](O)[C@H](O)[C@H]4O)cc3O2)cc1OC | inactive
46 | O=C1C(N(CO)C(=O)NCO)N(CO)C(=O)N1CO (centres undefined) | inactive
47 | C=CC(C)CCCC(C)(C)O (centres undefined) | inactive
48 | Brc1ccc(Oc2ccc(Br)cc2)cc1 | inactive
49 | CC(C)[N+](C)(CCOC(=O)C1c2ccccc2Oc2ccccc21)C(C)C | inactive
50 | O=CCCCC=O | inactive
51 | CC(=O)OCCOC(C)=O | inactive
52 | OCCc1ccccc1 | inactive
53 | O=C(O)c1ccc(O)cc1 | inactive
54 | CCCCN(CCCC)CCCC | inactive
55 | COc1ccccc1[N+](=O)[O-] | inactive
56 | COC(=O)c1ccc(C=O)cc1 | inactive
57 | CCCCCCC(=O)O | inactive
58 | CCC(=O)/C=C/C1C(C)=CCCC1(C)C (centres undefined) | inactive
59 | CC(=O)N[C@@H](CS)C(=O)O | inactive
60 | [Na+] | inactive
61 | CCC[C@H](N[C@@H](C)C(=O)N1[C@H](C(=O)O)C[C@@H]2CCCC[C@@H]21)C(=O)OCC | inactive
62 | CCCCNC(=O)NS(=O)(=O)c1ccc(C)cc1 | inactive
63 | C=C(C)CC(C)(C)C | inactive

Row | SMILES | Potency
64 | CC(O)CC(C)(C)O (centres undefined) | inactive
65 | CCCCCCCCCCCC(=O)OC | inactive
66 | COc1ccc(C(=O)c2ccccc2)c(O)c1 | inactive
67 | CCCCCCCCC(=O)O | inactive
68 | O=Cc1ccc(CO)o1 | inactive
69 | CCC(=O)O | inactive
70 | CCc1cccc(CC)c1N | inactive
71 | Cc1cc(=O)[nH]c(=S)[nH]1 | inactive
72 | c1ccc(Oc2ccccc2)cc1 | inactive
73 | CC1(C)OC(=O)NC1=O | inactive
74 | CCCCCCO | inactive
75 | C[Si]1(C)O[Si](C)(C)O[Si](C)(C)O[Si](C)(C)O1 | inactive
76 | Cc1cc(C2(c3cc(C)c(O)cc3C)OS(=O)(=O)c3ccccc32)c(C)cc1O | inactive
77 | O=C(OCc1ccccc1)c1ccccc1O | inactive
78 | COc1ccc(C(Cl)=C(c2ccc(OC)cc2)c2ccc(OC)cc2)cc1 | inactive
79 | Cc1ncc(CO)c(CO)c1O | inactive
80 | CCC(Cc1c(I)cc(I)c(N)c1I)C(=O)O (centres undefined) | inactive
81 | Cc1ccc([N+](=O)[O-])c(C)c1 | inactive
82 | Nc1ncnc2nc[nH]c12 | inactive
83 | O=C(O)CN(CC(=O)O)CC(=O)O | inactive
84 | CN(C)CCOC(=O)COc1ccc(Cl)cc1 | inactive
